# According to PubChem BioAssay:
# The source made the active and inactive calls.
# Experiments:
# [1] = E. coli DRC41 culture turbidity changes, primary screen, E. coli filamentation inducer project, strain DRC41, OD650, 48 h (AID 1152);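 note: E. coli MC1000 strain DRC41 lacking acrAB efflux pump and sulA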; details: E. coli DRC41 (acrAB sulA), higher = more signal, called active from +8 up or from −8 down
# [2] = small-molecule binders of probe aLefty1, primary screen, biochemical, small-molecule microarray, 635/667 nm fluorescence (AID 1153); details: higher = more signal;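 note: score merges spot fluorescence with signal-to-noise ratio from the scanned slide images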
# [3] = PSAC antagonists in infected red cells, primary screen, cell-based, P. falciparum Indochina, OD700, 1 h (AID 1154); details: P. falciparum Indochina infected RBC osmotic lysis, higher = more signal, called active from +8 up or from −8 down
# [4] = PSAC antagonists in infected red cells, primary screen, cell-based, P. falciparum Indochina, OD700, 2 h (AID 1155);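 note: lysis reports solute entry through the parasite surface anion channel PSAC; channel blockers reduce lysis of infected cells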; details: P. falciparum Indochina infected erythrocytes, osmotic lysis OD700; higher = more signal, called active from +8 up or from −8 down
# [5] = osmotic lysis modulators in infected erythrocytes, primary screen, PSAC antagonist project, cell-based, P. falciparum Indochina, OD700, 3 h (AID 1156); details: higher = more signal, called active from +8 up or from −8 down
# [6] = PSAC antagonists in infected red cells, primary screen, cell-based, P. falciparum Indochina, OD700, 18 h (AID 1157); details: P. falciparum Indochina infected erythrocytes, osmotic lysis OD700, 18 h; higher = more signal, called active from +8 up or from −8 down
# [7] = modulators of S6 phosphorylation in cells, primary screen, cell-based, A549, cytoblot, luminescence, serum-stimulated (AID 1158); details: A549 phospho-S6 cytoblot, 5 h, higher = more signal;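 note: serum-stimulated A549 lung adenocarcinoma cells; signal is phosphorylated S6 detected by cytoblot immunostaining with HRP secondary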
# [8] = molecular target: NADPH oxidase 2 (Homo sapiens) (UniProt P04839); test: NOX2-dependent H2O2 signal modulators, primary screen, NOX inhibitor project, cell-based, HEK293-NOX2, PMA-stimulated, Amplex Red fluorescence (AID 1159); details: 45 min, higher = more signal, called active from +8 up or from −8 down; note: test concentration not given here
# [9] = molecular target: NADPH oxidase 4 (Homo sapiens) (UniProt Q9NPH5); test: NOX4-dependent H2O2 signal modulators, primary screen, NOX inhibitor project, cell-based, HEK293-NOX4, tetracycline-induced, Amplex Red fluorescence (AID 1160); details: 45 min, higher = more signal, called active from +8 up or from −8 down
# [10] = molecular target: NADPH oxidase 5 (Homo sapiens) (UniProt Q96PH1); test: NOX5-dependent H2O2 signal modulators, primary screen, NOX inhibitor project, cell-based, HEK293-NOX5, Amplex Red fluorescence (AID 1161); details: HEK293-NOX5, ionomycin, 45 min, higher = more signal
# NADPH oxidase 5 (Homo sapiens), sequence (Q96PH1 whole entry, looked up): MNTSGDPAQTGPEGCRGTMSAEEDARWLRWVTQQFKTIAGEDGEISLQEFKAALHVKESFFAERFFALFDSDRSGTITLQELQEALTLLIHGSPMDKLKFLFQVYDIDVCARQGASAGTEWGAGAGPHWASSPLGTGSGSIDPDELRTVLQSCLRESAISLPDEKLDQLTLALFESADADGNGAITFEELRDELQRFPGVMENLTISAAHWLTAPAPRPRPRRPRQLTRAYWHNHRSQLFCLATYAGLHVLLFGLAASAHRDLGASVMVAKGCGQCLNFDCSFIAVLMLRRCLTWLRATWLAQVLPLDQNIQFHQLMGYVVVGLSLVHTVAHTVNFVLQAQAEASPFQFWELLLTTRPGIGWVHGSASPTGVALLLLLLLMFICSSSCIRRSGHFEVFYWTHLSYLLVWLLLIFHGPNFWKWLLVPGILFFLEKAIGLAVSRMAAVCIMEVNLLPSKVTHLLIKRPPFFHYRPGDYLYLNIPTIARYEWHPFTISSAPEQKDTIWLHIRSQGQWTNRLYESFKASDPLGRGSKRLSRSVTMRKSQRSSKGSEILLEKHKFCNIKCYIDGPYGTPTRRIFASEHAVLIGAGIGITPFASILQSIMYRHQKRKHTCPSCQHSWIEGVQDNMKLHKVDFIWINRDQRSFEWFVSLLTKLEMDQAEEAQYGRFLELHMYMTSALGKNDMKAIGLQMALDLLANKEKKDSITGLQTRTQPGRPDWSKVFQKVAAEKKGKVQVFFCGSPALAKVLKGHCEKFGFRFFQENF
# NADPH oxidase 2 (Homo sapiens), sequence (P04839 whole entry, looked up): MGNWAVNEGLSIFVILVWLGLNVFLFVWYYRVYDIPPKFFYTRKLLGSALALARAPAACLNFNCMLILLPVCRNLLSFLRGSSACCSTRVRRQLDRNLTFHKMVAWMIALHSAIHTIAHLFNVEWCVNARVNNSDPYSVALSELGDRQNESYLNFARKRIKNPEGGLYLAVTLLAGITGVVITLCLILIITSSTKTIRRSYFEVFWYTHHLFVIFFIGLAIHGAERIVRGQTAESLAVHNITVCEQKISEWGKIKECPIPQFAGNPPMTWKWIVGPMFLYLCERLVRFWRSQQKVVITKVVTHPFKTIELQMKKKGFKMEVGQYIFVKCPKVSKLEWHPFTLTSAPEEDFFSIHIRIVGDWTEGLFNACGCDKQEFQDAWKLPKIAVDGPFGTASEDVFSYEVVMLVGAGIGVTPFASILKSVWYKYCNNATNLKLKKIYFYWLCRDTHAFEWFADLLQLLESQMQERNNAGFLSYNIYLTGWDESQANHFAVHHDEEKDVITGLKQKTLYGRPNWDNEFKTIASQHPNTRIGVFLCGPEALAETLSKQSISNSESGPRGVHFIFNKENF
# NADPH oxidase 4 (Homo sapiens), sequence (Q9NPH5 whole entry, looked up): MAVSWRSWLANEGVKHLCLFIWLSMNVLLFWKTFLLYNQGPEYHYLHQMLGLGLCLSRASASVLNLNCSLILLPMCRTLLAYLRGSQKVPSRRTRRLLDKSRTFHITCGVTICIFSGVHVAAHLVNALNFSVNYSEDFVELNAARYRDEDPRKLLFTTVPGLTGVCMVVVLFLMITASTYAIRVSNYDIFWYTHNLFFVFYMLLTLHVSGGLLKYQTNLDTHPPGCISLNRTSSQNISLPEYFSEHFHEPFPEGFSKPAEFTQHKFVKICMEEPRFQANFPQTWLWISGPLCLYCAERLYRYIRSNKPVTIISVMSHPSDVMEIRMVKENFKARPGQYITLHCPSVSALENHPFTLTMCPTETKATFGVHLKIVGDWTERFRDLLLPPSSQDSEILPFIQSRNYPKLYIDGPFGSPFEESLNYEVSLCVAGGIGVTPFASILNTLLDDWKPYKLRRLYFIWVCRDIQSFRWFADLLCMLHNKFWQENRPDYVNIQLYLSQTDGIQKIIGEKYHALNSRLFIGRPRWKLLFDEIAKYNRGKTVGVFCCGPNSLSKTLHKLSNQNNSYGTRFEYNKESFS
Compound,z-score [1],composite z-score [2],z-score [3],z-score [4],z-score [5],z-score [6],z-score [7],z-score [8],z-score [9],z-score [10]
COC(=O)Cn1c(C(=O)N2CCCC2)cc2c1C[C@H]1CN(C(=O)c3ccccc3)[C@@](Cc3ccc(F)cc3)(C(=O)OC)[C@@H]21,-0.246 (inactive),-0.041,1.32 (inactive),-0.428 (inactive),-0.865 (inactive),-1.71 (inactive),3.59,0.215 (inactive),1.31 (inactive),-1.46
COc1cc(OC)c(C(O)C2C=CC3C(=O)N(c4ccccc4)C(=O)C3N2Nc2ccc(C#N)cc2)cc1Br (stereo not given),-0.652 (inactive),0.843,25 (active),11.4 (active),1.39 (inactive),1.76 (inactive),-0.962,-1.41 (inactive),-5.35 (inactive),-2.08
Cc1ccc(S[C@]2(C(=O)NCC(C)C)CC(=O)N(Cc3ccccc3Cl)[C@@H]2c2ccc(CO)cc2I)cc1,-0.455 (inactive),0.258,3.05 (inactive),0.592 (inactive),1.24 (inactive),0.254 (inactive),0.464,2.55 (inactive),-0.402 (inactive),1.52
O=C1OCC=C[C@H]2OC34C=CCN(Cn5nnc6ccccc65)C(=O)[C@H]3N(CCCCCCO)C(=O)[C@@H]4[C@@H]12 (stereo not given in full),-0.169 (inactive),0.32,1.99 (inactive),0.89 (inactive),1.15 (inactive),0.648 (inactive),-0.394,1.77 (inactive),-0.17 (inactive),2.24
CCOC(=O)C1=CC[C@@H](c2ccc([N+](=O)[O-])cc2)N(S(=O)(=O)c2ccc(C)cc2)[C@H]1c1ccccc1,-0.785 (inactive),0.206,2.13 (inactive),1.6 (inactive),0.106 (inactive),0.903 (inactive),-0.543,1.46 (inactive),1.1 (inactive),1.43
CC(C)C[C@@H]1NC(=O)[C@H]2C[C@@H](C(=O)NCCCCCC[N+](C)(C)C)[C@@H](c3cccc(OCCO)c3)N2C1=O,0.898 (inactive),-0.64,6.18 (inactive),0.596 (inactive),0.853 (inactive),0.251 (inactive),-0.214,1.67 (inactive),0.95 (inactive),1.3
Cc1ccc(S[C@]2(C(=O)O)CC(=O)N(Cc3ccccc3Cl)[C@@H]2c2ccc(CO)cc2)cc1,0.33 (inactive),-0.112,2.67 (inactive),-0.185 (inactive),0.825 (inactive),0.55 (inactive),0.227,0.646 (inactive),-1.5 (inactive),0.432
CN(C)CCCCNC(=O)[C@H]1C[C@H]2C(=O)N[C@@H](CCCCN(C)C)C(=O)N2[C@H]1c1cccc(OCCO)c1,0.357 (inactive),-0.546,0.72 (inactive),-0.0174 (inactive),-0.71 (inactive),-0.0919 (inactive),-0.518,0.731 (inactive),0.756 (inactive),-0.151
[N-]=[N+]=Nc1ccccc1[C@H]1OC(c2ccc(OCCCO)cc2)=N[C@@]1(CCS(=O)(=O)c1ccccc1)C(=O)N1CCCCC1,-0.311 (inactive),0.495,29.8 (active),23.1 (active),3.29 (inactive),3.04 (inactive),1.04,-1.34 (inactive),0.303 (inactive),-0.265
C=CCC(OC(C)=O)[C@@H]1[C@@H](N(Cc2cc3ccccc3o2)C(=O)Cc2ccc(F)cc2)c2cc(OCCCO)ccc2N1C(=O)c1ccc2ccccc2n1 (stereo not given in full),-0.548 (inactive),-0.0984,1.05 (inactive),0.213 (inactive),-0.627 (inactive),-0.0096 (inactive),-0.53,0.259 (inactive),0.642 (inactive),1.28
CCC[C@@H]1C[C@@]1(CCC)[C@@H](NP(=O)(c1ccccc1)c1ccccc1)c1ccc(Cl)cc1,-2.39 (inactive),0.0315,0.887 (inactive),0.0991 (inactive),0.278 (inactive),0.323 (inactive),0.0038,-0.769 (inactive),-1.97 (inactive),0.429
C=C(/C(=C/C[C@@H](OC(=O)c1ccncc1)c1ccccc1OCCO)c1cc(C(=O)OC)ccc1OC)C(C)C,0.548 (inactive),-0.204,23.6 (active),7.36 (inactive),4.04 (inactive),1.44 (inactive),1.12,-0.295 (inactive),-1.04 (inactive),-1.63
C=C[C@@H](COC(C)=O)NS(=O)(=O)c1ccc(Br)cc1,0.032 (inactive),-0.0464,-0.0045 (inactive),-0.446 (inactive),-0.123 (inactive),0.0804 (inactive),-0.0771,-0.34 (inactive),-0.487 (inactive),-0.833
COC(=O)C[C@H]1O[C@]2(C(=O)N(C)c3ccccc32)[C@@H](C)[C@@H]1[Si](C)(C)c1ccc(C)cc1,1.6 (inactive),-0.0789,2.58 (inactive),0.894 (inactive),0.0094 (inactive),0.426 (inactive),0.559,0.626 (inactive),0.00059 (inactive),-1.59
C=CCOC(=O)[C@@H]1[C@H]2C(=O)O[C@H](c3ccccc3)[C@H](c3ccccc3)N2[C@H](c2ccc(OCCOC(=O)[C@H]3C[C@H]4C(=O)N[C@@H](CCCCNC(C)=O)C(=O)N4[C@H]3c3cccc(OCCO)c3)cc2)[C@@]12C(=O)Nc1ccc(I)cc12,-0.04 (inactive),-0.0358,3.68 (inactive),1.73 (inactive),0.309 (inactive),1.16 (inactive),-0.479,1.62 (inactive),0.898 (inactive),1.86
C=CC[C@H](OC(=O)Nc1ccc(OC)cc1)c1ccc(O)c2ccccc12,-0.326 (inactive),0.122,5.07 (inactive),0.919 (inactive),-0.0585 (inactive),0.328 (inactive),-0.93,-6.04 (inactive),-1.58 (inactive),-0.343
CC=CC(O)C1C=CC2C(=O)N(c3ccccc3)C(=O)C2N1Nc1ccccc1 (stereo not given),0.509 (inactive),0.135,5.52 (inactive),1.17 (inactive),0.419 (inactive),1.17 (inactive),-0.959,0.209 (inactive),-4.28 (inactive),-2.42
C=C(COC)/C(=C/C[C@@H](OC(=O)c1ccncc1)c1cccc(OCCO)c1)c1cnc2ccccc2c1,-0.0626 (inactive),0.664,18.8 (active),6.49 (inactive),-1.32 (inactive),1.29 (inactive),0.507,-1.47 (inactive),-0.256 (inactive),-3.1
CCCC=C(CCC)[C@@H](NP(=O)(c1ccccc1)c1ccccc1)c1ccc(C(F)(F)F)cc1,-1.5 (inactive),-0.485,-0.56 (inactive),-0.647 (inactive),-0.309 (inactive),-1.24 (inactive),0.828,0.147 (inactive),1.46 (inactive),1.81
CN1C(=O)[C@@]2(CCS(=O)(=O)c3ccccc3)N=C(c3ccc(OCCCO)cc3)O[C@H]2c2ccccc21,0.583 (inactive),-0.0003,30.1 (active),23.3 (active),0.141 (inactive),0.914 (inactive),0.836,-2.59 (inactive),0.479 (inactive),-0.917
NC(=O)N1C(=O)C2C(C1=O)C1C=C(c3ccc(CO)cc3)C2C(C2CC2)N1Cc1sc2ccccc2c1Cl (stereo not given),0.421 (inactive),0.317,17.8 (active),3.88 (inactive),0.777 (inactive),1.39 (inactive),-0.436,2.51 (inactive),-0.148 (inactive),-0.568
O=C1OC[C@@H](c2ccccc2)N2CC(/C=C/c3ccccc3)=CC12 (stereo not given in full),-0.107 (inactive),-0.469,18.1 (active),3.85 (inactive),2.22 (inactive),1.55 (inactive),-0.126,0.724 (inactive),-0.598 (inactive),0.967
CC(C)(C)OC(=O)CC[C@@]1(C(=O)O)N=C(c2ccc(OCCCO)cc2)O[C@@H]1c1ccccc1CN=[N+]=[N-],0.648 (inactive),0.479,24.5 (active),10 (active),-0.0836 (inactive),1.53 (inactive),0.0274,0.716 (inactive),0.691 (inactive),1.53
COc1ccc([Si](C)(C)[C@@H]2[C@@H](CCn3cc([C@H](O)c4ccccc4)nn3)O[C@]3(C(=O)N(Cc4ccc(N5CCOC5=O)cc4)c4ccccc43)[C@H]2C)cc1,1.34 (inactive),0.142,28.2 (active),17.1 (active),1.45 (inactive),1.63 (inactive),0.0719,1.31 (inactive),2.36 (inactive),1.74
CC(C)NC(=O)[C@@]1(C)c2ccccc2C(=O)N(C(C)C)[C@H]1c1ccc(CO)cc1,-0.508 (inactive),-0.0699,1.21 (inactive),0.547 (inactive),0.702 (inactive),0.255 (inactive),0.0605,-0.0231 (inactive),0.375 (inactive),0.222
CN1C(=O)C2C=CC(C(O)C3CCCCC3)N(N3CCCCC3)C2C1=O (stereo not given),-0.898 (inactive),0.493,0.0569 (inactive),0.257 (inactive),0.42 (inactive),1.27 (inactive),-0.659,-0.407 (inactive),0.674 (inactive),-0.23
